The list is not random: actives were taken first. Their share in the collection is about 6.8%.
Spn MK inh: S. pneumoniae mevalonate kinase inhibition; inhibition, % at 10 µM; 65,000 tested, 0.48% active; purified MK, PK/LDH-coupled NADH absorbance 340 nm;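 active = ranked among the strongest by inhibition in the single 10 µM screen, a fixed top-ranked set picked for dose follow-up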
DPM-DC inhibit: blocks S. pneumoniae diphosphomevalonate decarboxylase; 65,000 tested, 0.49% active; purified DPM-DC, PK/LDH coupled NADH fluorescence; calls only at 10 µM; AID 556;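 active = the 320 compounds with the highest percent inhibition in the single-dose primary screen, excluding strongly autofluorescent ones, cut at about 32% in these data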;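 note: kinetic rate of NADH fluorescence loss reporting ADP formed by the decarboxylase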
Spn PMK inh: inhibitors of Streptococcus pneumoniae phosphomevalonate kinase. inhibition, % at 10 µM. AID 539. 65,000 tested, 0.49% active. purified PMK, PK/LDH-coupled NADH absorbance 340 nm;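 active = top-ranked compounds by inhibition in the single 10 µM screen, taking a fixed number of the strongest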;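 note: 0% = full reaction with DMSO carrier and 100% = background rate without enzyme reaction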
NADH coupling: inhibitors of enzymes used to reach an NAD/NADH endpoint; coupled PK/LDH NADH assays, four targets; IC50, µM (highest dose often 10 µM), for inactives: at the highest dose inhibition; 65,000 tested, 0.02% active;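 active = single-dose screening hits from any of four coupled enzyme assays that gave an IC50 when retested across doses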;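 note: the DPM-DC format reads NADH fluorescence rather than 340 nm absorbance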
A340 absorber: absorbance at 340 nm. compound absorbance at 340 nm, fold over control. fold change at 10 µM. 65,000 tested, under 10 active;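 active = at 10 µM dose, initial 340 nm absorbance at least 2 fold that of control wells; inactive = change under 2 fold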;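 note: initial absorbance extrapolated from kinetic A340 decline of NADH oxidation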
Fluor 339 460: intrinsic fluorescence of library compounds, ex339/em460 – biochemical, MLSMR library, data from DPM-DC assay, artefact control, profiling panel; compound autofluorescence, ex339/em460 nm, NADH buffer; active compounds read high; 1 = no-compound wells, NADH background; fluorescence fold increase at 10 µM; 65,000 tested, 5.5% active; AID 709;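 active = at 10 µM, mean starting fluorescence two-fold or more over control wells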;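 note: signal is the first read of a kinetic run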
The depositor's hits bear a star; i = inactive; . = not tested or not shown.

SMILES	Spn MK inh	DPM-DC inhibit	Spn PMK inh	NADH coupling	A340 absorber	Fluor 339 460
COC(=O)c1ccc(OCCn2cnc3ccccc3c2=O)cc1	14.0	i	7.0	7.0%	1.06	1.12
CCOC(=O)c1sc(N)c(C#N)c1CSc1nnc(C2CCCCC2)n1N	5.0	i	17.0	7.0%	1.1	1.04
COc1ccc(NC(=O)c2oc3ccccc3c2NC(=O)c2ccco2)cc1	0.0	i	7.0	1.0%	1.03	1.17
O=C(NCc1cccnc1)C1c2ccccc2C(=O)N1Cc1ccco1 (configuration not stated)	0.0	i	3.0	2.0%	1.01	1.05
O=C(CCn1c(=O)sc2ccccc21)NCc1ccc2c(c1)OCO2	0.0	i	0.0	1.0%	1.03	1.02
COc1ccc(-c2cc(C(F)(F)F)n3ncc(C(=O)NCC4CCCO4)c3n2)cc1OC (configuration not stated)	0.0	i	0.0	3.0%	1.14	1.7
Cc1nnc(SCCn2c(N(C)Cc3ccccc3)nc3c2c(=O)n(C)c(=O)n3C)s1	7.0	i	10.0	6.0%	1.01	1.08
CCOC(=O)CCn1c2nc(C)cc(C)c2c(=O)n1-c1ccccc1	3.0	.	64.0*	34.0%	1.06	4.48*
Cc1cc(-c2ccccc2)n2ncc(C#N)c2n1	7.0	.	11.0	9.0%	1.11	2.11*
COC(=O)c1ccccc1S(=O)(=O)N(Cc1ccco1)Cc1cc2cc(OC)ccc2[nH]c1=O	10.0	i	15.0	15.0%	1.03	2.13*
COc1ccc(CNC(=O)c2cc3c(=O)n4ccccc4nc3n(Cc3ccco3)c2=N)cc1	1.0	i	5.0	2.0%	0.99	1.33
Cc1csc(NC(=O)c2ccccc2O)n1	6.0	.	7.0	7.0%	1.04	3.85*
Cc1n[nH]c(C)c1S(=O)(=O)N(CC(=O)NC1CCCC1)c1ccc(C(C)C)cc1	7.0	i	10.0	6.0%	1.03	1.01
COc1ccc2c(c1)OC1(C)CC2C(C(=O)c2ccccc2OC)C(=O)N1 (configuration not stated)	2.0	i	28.0*	13.0%	1.02	0.97
COc1ccc(C2c3c(oc4ccc(F)cc4c3=O)C(=O)N2CCN2CCOCC2)cc1OC (configuration not stated)	4.0	i	2.0	4.0%	1.07	1.07
CCc1ccc2[nH]c(=O)c(CN(Cc3ccco3)S(=O)(=O)c3ccc4c(c3)OCCO4)cc2c1	8.0	i	18.0	11.0%	1.03	1.39
Cc1ccccc1OCCCCCn1ccnc1	0.0	i	4.0	1.0%	1.05	1.09
O=C(NCCC1=CCCCC1)C1COc2ccccc2O1 (configuration not stated)	4.0	i	12.0	5.0%	0.99	1.09
Nc1nc(SCC(=O)NCc2ccco2)[nH]c(=O)c1-c1ccccc1	4.0	i	8.0	4.0%	1.02	1.12
Cc1ccc2[nH]c3c(N4CCOCC4)ncnc3c2c1	2.0	.	0.0	2.0%	1.02	2.48*
Cn1c(C(=O)N2COCC2(C)C)cc2c(=O)n3ccccc3nc21	8.0	.	10.0	9.0%	1.12	5.01*
CCN1CCCC1CNC(=O)c1nn(-c2ccc(C)cc2)c(=O)c2c1c1ccccc1n2C (configuration not stated)	2.0	i	7.0	8.0%	1.02	2.67*
CCN1CCN(Cc2nc3c(c(=O)n(C)c(=O)n3C)n2Cc2ccc(Cl)cc2Cl)CC1	0.0	i	6.0	2.0%	1.03	1.03
CSc1ccccc1NC(=O)c1cc(CC(C)C)on1	16.0	i	2.0	6.0%	1.03	0.9
COc1ccc2[nH]c(=O)c(CN(C)C(=O)c3ccncc3)cc2c1	5.0	i	0.0	4.0%	1.06	2.02*
O=C(Nc1ccc(N2C(=O)C3C4C=CC(C4)C3C2=O)cc1)Nc1cccnc1 (configuration not stated)	6.0	i	16.0	11.0%	0.96	0.98
